Data reported in the supplement of paper PMC6555819.

Assays:
Experiment in all cases: PBM binding z-score (relative to random genomic background probes); higher = stronger binding; sequences stand for … in GC…GCGATTGACAGCGTAGAATGAAGG
[1] = system: PPARg:RXRa DBDmut IVT, anti-RXR (DBD mutation: RXRa K156A/R161A, NR concentration 270 nM, RXRa partner concentration 90 nM)
Method in brief: (§1)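 Binding buffer was PBS pH 7.4 with 2% milk, 0.02% Triton X-100, 1 mM DTT, 0.2 mg/mL BSA and 0.4 mg/ml salmon testes DNA. In it, ligand-free nuclear receptor dimers were incubated 1 h on custom Agilent 4×180K protein-binding microarrays carrying double-stranded probes. Antibodies against each partner (one per run) detected binding, and z-scores were calculated against random background probes after regression normalization of scanned fluorescence.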

[2] = system: PPARg:RXRa IVT, anti-PPARg (NR concentration 270 nM, RXRa partner concentration 90 nM)
Method in brief: as §1

[3] = system: PPARg DBDmut:RXRa IVT, anti-PPARg (DBD mutation: PPARg1 K132A/R137A, NR concentration 270 nM, RXRa partner concentration 90 nM)
Method in brief: as §1

[4] = system: PPARg DBDmut IVT, anti-PPARg (DBD mutation: PPARg1 K132A/R137A, NR concentration 270 nM)
Method in brief: as §1

[5] = system: PPARg homodimer (NR concentration 180 nM)
Method in brief: as §1

[6] = system: PXR:RXRa (NR concentration 270 nM, RXRa partner concentration 90 nM)
Method in brief: as §1

[7] = system: PXR homodimer (NR concentration 270 nM)
Method in brief: as §1

[8] = system: RARa:RXR (NR concentration 270 nM, RXRa partner concentration 90 nM)
Method in brief: as §1

[9] = system: RARa homodimer (NR concentration 270 nM)
Method in brief: as §1

[10] = system: RARb:RXRa (NR concentration 270 nM, RXRa partner concentration 90 nM)
Method in brief: as §1

[11] = system: RARb homodimer (NR concentration 270 nM)
Method in brief: as §1

[12] = system: RARg:RXRa (NR concentration 270 nM, RXRa partner concentration 90 nM)
Method in brief: as §1

[13] = system: RARg homodimer (NR concentration 270 nM)
Method in brief: as §1

[14] = system: RXRa DBDmut IVT, anti-RXR (DBD mutation: RXRa K156A/R161A, NR concentration 90 nM)
Method in brief: as §1

[15] = system: RXRa homodimer (NR concentration 180 nM)
Method in brief: as §1

[16] = system: THRa:RXRa (NR concentration 90 nM, RXRa partner concentration 90 nM)
Method in brief: as §1

[17] = system: THRa homodimer (NR concentration 90 nM)
Method in brief: as §1

[18] = system: VDR homodimer (NR concentration 270 nM)
Method in brief: as §1

| Sequence | PBM binding z-score [1] | PBM binding z-score [2] | PBM binding z-score [3] | PBM binding z-score [4] | PBM binding z-score [5] | PBM binding z-score [6] | PBM binding z-score [7] | PBM binding z-score [8] | PBM binding z-score [9] | PBM binding z-score [10] | PBM binding z-score [11] | PBM binding z-score [12] | PBM binding z-score [13] | PBM binding z-score [14] | PBM binding z-score [15] | PBM binding z-score [16] | PBM binding z-score [17] | PBM binding z-score [18] |
| --- | --- | --- | --- | --- | --- | --- | --- | --- | --- | --- | --- | --- | --- | --- | --- | --- | --- | --- |
| CGTCCAAGGTAATAGGAGGTCAGTGAAGACAGAT | 0.553 | 1.63 | 0.188 | -0.16 | 1.61 | 2.8 | 0.938 | 2.15 | 1.12 | 2.23 | 2.88 | 2.11 | 2.21 | 0.17 | 1.8 | 3.94 | 1.27 | 1.2 |
| CGTCCAAGGTCGGAGAGGTCAGTGAATGCCGAGT | 0.725 | 1.17 | -0.739 | -1.35 | 1.93 | 4.6 | 7.89 | 3.59 | 1.21 | 3.76 | 4.01 | 4.23 | 4.66 | 2.06 | 3.74 | 3.34 | 1.31 | 3.93 |
| CGTCCAAGGTCAGCAGGTCATTGAAAGCGACGTG | 2.83 | 3.78 | 0.265 | -0.0575 | 3.28 | 4.51 | 0.829 | 5.89 | 0.397 | 5.51 | 5.08 | 6.83 | 6.69 | 2.59 | 6.04 | 4.26 | 2.98 | 2.36 |
| CCTACTGGGCCACGAAAGGTCAGTGATTCAGTGA | 4.86 | 5.84 | 1.69 | 0.78 | 3.12 | 3.42 | 0.0598 | 3.82 | 1.31 | 3.81 | 3.87 | 3.69 | 4.04 | -0.37 | 3.1 | 3.1 | 0.0818 | 0.0755 |
| CCTCGGAGGACAGAAGGTCAGAGGTGTCCGCTTT | -0.101 | 0.357 | -1.36 | -1.55 | 0.853 | 1.4 | 0.183 | 2.11 | 0.0276 | 3.32 | 3.67 | 3.28 | 2.68 | 0.0335 | 1.71 | 2.19 | -0.0182 | 0.148 |
| ATCGAAAGGTTGAAGGTGAGTATACCCACCCGAA | -0.526 | 0.764 | 0.619 | 0.928 | 0.699 | 1.06 | -0.0881 | 1.79 | 0.177 | 1.66 | 0.919 | 1.45 | 1.24 | -0.0221 | 2.38 | 0.997 | -0.184 | 0.162 |
| ACGATTAGTTGAGACGAGGGCAACCGATAGGTTG | -0.118 | 0.112 | 0.232 | -0.573 | 0.155 | 1.11 | 0.466 | 0.874 | 0.365 | 0.555 | 0.939 | 0.385 | 0.643 | -0.112 | 0.354 | 2.41 | -0.196 | 0.605 |
| TCTCGGAGGACACGAAAGCTCAGAGCTCGACATC | 1.28 | 0.237 | -0.991 | -1.02 | -0.895 | -0.392 | -0.855 | -0.157 | -0.395 | 1.31 | 0.352 | 0.462 | 1.19 | 0.558 | -0.227 | 1.23 | 0.151 | -0.801 |
